Compounds with a hit are over-represented: about 0.95% of the library has one in this group of screens.
RE007 growth inh: less growth of the S. pombe RE007 Vpr strain; S. pombe RE007 Vpr strain, BacTiter-Glo ATP luminescence, 24 h; hit rate 0.21% among 360,000; AID 651644; Potency, µM (top dose mostly 92.2 µM), for inactives: at the top dose activity change, negative = less growth, most hits filed as inhibitors; active = well fitted falling curve with a large enough effect; inconclusive = small, poorly fitted or top-dose-only effect; inactive = no such curve, though single readings can be large or run the other way; note: nearly all actives have a fitted effect of over 50% in size
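Fission yeast strain RE007, carrying one chromosomally integrated HIV-1 vpr copy, was seeded at OD 0.01 in PMG+AL medium with 23 nL pinned compound. After 24 h at 30 °C and 99% humidity, viability was read by BacTiter-Glo luminescence.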
LmPK inhibitor: blocks Leishmania mexicana pyruvate kinase activity; hit rate 0.37% among 290,000; purified LmPK, Kinase-Glo ATP luminescence, 1 h; Q27686; Potency, µM (titrated, usually from 57.5 µM), without a hit: at the highest dose activity change, negative = inhibition, most hits filed as inhibitors
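0.1 nM LmPK, 0.5 mM PEP, 0.1 mM ADP; 50 mM imidazole pH 7.2, 7 mM MgCl2, 50 mM KCl; 1 h RT. Kinase-Glo luminescence readout, normalized to no-enzyme (full inhibition) and uninhibited wells.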
Giardia FBPA inh: inhibitors of Giardia lamblia fructose-1,6-bisphosphate aldolase. purified Giardia FBPA. Potency, µM (highest dose often 59.6 µM), inactives show at the top dose activity, negative = inhibition, actives largely listed as inhibitors. hit rate 0.71% among 290,000. AID 2451; note: nearly all actives have a fitted effect of over 55% in size
Target sequence (A8B2U2 whole entry, looked up): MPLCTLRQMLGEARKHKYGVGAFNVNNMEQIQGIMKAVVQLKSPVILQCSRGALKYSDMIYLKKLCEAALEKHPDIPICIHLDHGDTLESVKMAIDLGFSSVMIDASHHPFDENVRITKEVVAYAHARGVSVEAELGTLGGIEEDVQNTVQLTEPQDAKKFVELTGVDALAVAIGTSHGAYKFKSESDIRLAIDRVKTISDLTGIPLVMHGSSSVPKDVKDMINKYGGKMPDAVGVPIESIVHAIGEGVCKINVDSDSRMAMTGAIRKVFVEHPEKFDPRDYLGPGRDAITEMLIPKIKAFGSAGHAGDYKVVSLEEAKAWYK
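Giardia FBPA (40 nM reagent) was preincubated 10 min at RT with compound (up to 57.5 uM final), then substrate plus GAPDH/TPI/NAD/arsenate coupling system with diaphorase/resazurin was added; resorufin fluorescence (525/598 nm) was read after 20 min.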
TbPYK inhibitor: blocks Trypanosoma brucei pyruvate kinase; TbPYK enzyme, Kinase-Glo Plus ATP luminescence, 45 min; hit rate 0.12% among 410,000; AID 624173; Potency, µM (top dose mostly 76.8 µM), without a hit: at the highest dose activity, negative = inhibition, actives largely listed as inhibitors; note: nearly all actives have a fitted effect of over 50% in size
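Luminescence from Kinase-Glo Plus, added after a 45-minute room-temperature reaction, served as the end-point read-out. The enzyme and substrate were preincubated with compound before ADP (130 uM final) initiated turnover. Concentration-effect curves came from normalized qHTS data.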
* = called active by the depositor; ? = inconclusive; / = no result given; [ ] = remark or other dose. Unless noted, calls come from the whole dose curve; as a rule, active = well fitted curve in the direction sought with a large enough effect; inconclusive = small, poorly fitted or top-dose-only effect, or another doubt; inactive = no such curve, though single readings can be large; an effect the other way counts as inactive or inconclusive. % is set by controls: 0 for no effect and ±100 for the full control effect; potency is the fitted concentration of half-maximal effect.

SMILES | RE007 growth inh | LmPK inhibitor | Giardia FBPA inh | TbPYK inhibitor
COc1cccc(CSc2nc3ccncc3[nH]2)c1 | ? | 25.1µM* | -7.1% | -4.6%
S=C(NCCc1ccccc1)NCCc1cnc[nH]1 | -7.4% | -5.1% | -25.9% | -7.3%
COc1ccc(/C=N/n2c(-c3cccs3)n[nH]c2=S)cc1 | -6.2% | -21.6% | 4.3% | 1.26µM*
C[C@]12CCC3C(CCC4=CC(=O)CC[C@@H]43)C1CCC2O (stereo partly specified) | / | / | / | 14.3%
O=C(/C=C\Nc1cccc(F)c1)c1ccc2c(c1)OCO2 | ? | 12.6µM* | 1.1% | -3.7%
COC(=O)C[C@H]1C[C@H]2c3cc(NC(=O)C4CCC4)ccc3O[C@H]2[C@H](CO)O1 | -8.9% | / | / | 1.7%
Oc1c(Br)cc(/C=N/n2c(-c3ccccc3)n[nH]c2=S)cc1Br | -4.1% | 17.8µM* | 8.0% | ?
Cc1cc(O)ccc1N/C=C1\CCCC1=O | 0.9% | 2.9% | 8.89µM* | -12.0%
CN(C)c1ccc2c(-c3ccccc3)c3ccc(=[N+](C)C)cc-3oc2c1 | / | / | 27.9% | /
Cc1ccc(S(=O)(=O)N2CCOCC2)cc1C(=O)Nc1ccccc1N1CCOCC1 | 6.7% | / | / | -7.8%
Nc1ccn([C@@H]2O[C@H](CO)[C@@H](O)C2(F)F)c(=O)n1 | / | / | / | 0.0%[157 µM]
COc1cc(-c2nc3ccccc3s2)ccc1O | -14.9% | ? | 6.6% | -7.6%
COc1cc(/C=C2\C(=O)NC(=O)N(c3ccccc3)C2=O)cc(OC)c1O | 6.3% | -5.3% | 9.98µM* | ?
CC(=O)/C(N=Nc1ccc(C(=O)O)cc1[N+](=O)[O-])=C(\C)O | -24.4% | 25.1µM* | -11.0% | -15.8%
O=C(O)CSc1ccc(NC(=O)Nc2ccccc2F)cc1 | ? | 15.8µM* | 9.0% | ?
O=C(Nc1cccc(Cl)c1)c1cc(N=Nc2ccc([N+](=O)[O-])cc2Cl)ccc1O | -20.3% | 14.1µM* | -1.2% | ?
CCOC(=O)N1CCN(C2CC(=O)N(c3ccc(Cl)c(Cl)c3)C2=O)CC1 (stereo unspecified) | 11.2µM* | -1.5% | 2.5% | -7.2%
COc1ccc(/C=C/c2nc3ccccc3n2C)cc1 | 31.6µM* | 17.8µM* | ? | ?
Cc1ccc(C(=O)CCNc2ccccc2)o1 | 11.2µM* | -3.5% | -3.1% | 3.8%
Cc1ccccc1Cn1c(C)c(C(=O)NCCC#N)sc1=O | 4.1%[18.4 µM] | / | / | 0.9%
CCOC(=O)c1ccc(NC(=O)CC2Sc3ncnn3C2=O)cc1 (stereo unspecified) | 31.6µM* | 5.1% | ? | -19.7%
CC(C)Cn1c(-c2ccc(Br)o2)n[nH]c1=S | -2.2% | ? | 8.1% | 3.98µM*
Oc1ccc2c(c1)OCC1(O)Cc3cc(O)c(O)cc3C21 (stereo unspecified) | 1.5% | / | 17.7µM* | 11.2µM*
Cc1ccccc1Cn1c(CN2CCC(C(=O)NCCN(C)C)CC2)cc2ccccc21 | / | / | / | -0.2%
COc1cc(S(=O)(=O)N2CCOCC2)cc(C(=O)NCC(c2cccs2)N2CCOCC2)c1OC (stereo unspecified) | 9.7% | / | / | -4.9%
SMILES | RE007 growth inh | LmPK inhibitor | Giardia FBPA inh | TbPYK inhibitor
O=C1Nc2ccccc2C(=O)C1(Cl)Cc1ccccc1 (stereo unspecified) | -2.5% | -1.4% | -19.1% | 4.47µM*
CCCCn1c(-c2csc3c2CCC(C)C3)n[nH]c1=S (stereo unspecified) | -14.6% | 17.8µM* | 16.6% | ?
Cc1cc2nc3ccc(=[N+](C)C)cc-3sc2cc1N | ? | 14.1µM* | ? | ?
O=C(/C(=C/O)N=Nc1ccc(Cl)cc1)c1ccncc1 | 20µM* | -2.2% | / | 7.6%
Oc1c(Cl)cc(CN2CCCCC2)c2cccnc12 | / | -1.7% | ? | /
Nc1ccc(C(=O)N/N=C\C=C\c2cccc([N+](=O)[O-])c2)cc1 | -12.0% | 5.5% | -8.7% | -2.7%
Cc1ccc(S(=O)(=O)Nc2ccc(O)c3ccccc23)c(C)c1 | -9.8% | 8.91µM* | ? | -20.3%
CCOC(=O)OCC1OC(c2cc(C)cc(C)c2)C=CC1OC(=O)OCC (stereo unspecified) | / | / | -1.1%[12.9 µM] | /
C/C1=C2/[N-]C(C(CC(N)=O)[C@@]2(C)CCC(=O)NCC(C)OP(=O)([O-])O[C@H]2[C@@H](O)[C@@H](n3cnc4cc(C)c(C)cc43)O[C@@H]2CO)[C@]2(C)N=C(/C(C)=C3N=C(/C=C4N=C1C(CCC(N)=O)C\4(C)C)[C@@H](CCC(N)=O)[C@]\3(C)CC(N)=O)[C@@H](CCC(N)=O)[C@]2(C)CC(N)=O.CC(=O)O.[Co] (stereo partly specified) | / | / | / | -9.5%
Cc1cccc(Nc2nn3c(=O)c4ccccc4nc3s2)c1 | -1.9% | 3.9% | 0.2% | 4.4%
COc1cc(/C=N/n2c(-c3ccccc3)n[nH]c2=S)ccc1O | -6.6% | ? | ? | 6.31µM*
Cc1cc(-c2n[nH]c(=S)n2/N=C/c2sccc2C)n[nH]1 | 2.1% | -13.9% | 3.9% | 7.08µM*
COc1c(O)cc2oc(-c3ccc(O)cc3)cc(=O)c2c1O | -12.4% | -22.0% | -0.7% | -6.0%
O=C1NC(=O)N(c2ccccc2)C(=O)/C1=C/C=C/c1ccco1 | 27.3% | 7.8% | -13.4% | ?
Cc1ccc(O)c(NC(=O)COCc2cc(-c3ccco3)on2)c1 | / | / | / | 3.3%[15.4 µM]
Oc1c(Cl)cc(Cl)cc1CN1CCN(Cc2ccccc2)CC1 | 5.6% | -2.5% | -13.3% | -13.1%
O=C1C(=C(I)I)c2ccccc2-c2ccccc21 | 14.1µM* | / | / | -30.8%
CC1=CC2=NC(=O)C(c3ccccc3)C(=O)N2C=C1 (stereo unspecified) | -9.9% | / | / | -5.2%
Cc1ccc(SCCN2CCN(Cc3ccccc3)CC2)cc1 | -9.9% | -2.2% | ? | -5.0%
COc1ccc(C(C)(O)c2nc(-c3cccc(C(F)(F)F)c3)cs2)cc1 (stereo unspecified) | 35.5µM* | / | / | -15.3%
CCCN1C=CC(=C2C(=O)c3ccccc3C2=O)C=C1 | ? | 14.1µM* | -6.2% | ?
CCn1c(-c2nn(C)cc2Cl)n[nH]c1=S | -7.8% | -3.6% | -27.8% | ?
NC(=O)/C=C\C(=O)Nc1cccc(C(F)(F)F)c1 | 17.8µM* | -2.0% | 3.9% | -3.3%
O=C(O)CCCC/C=C(\c1ccccc1)c1cccnc1 | / | / | / | -7.6%
Cc1ccccc1C(=O)Nc1nnc(-c2ccncc2)o1 | -7.0% | -8.3% | 7.4% | -9.3%
COC(=O)c1ccc2nc(-c3ccccc3)c(Cc3ccc(C)cc3)n2c1 | -25.9% | / | / | 2.9%
CC(=O)C(Sc1nn(C)c(=S)s1)C(=O)Nc1ccccc1 (stereo unspecified) | ? | 14.5% | ? | 31.6µM*
O=C(Nc1ccc(Cl)c(S(=O)(=O)N2CCOCC2)c1)c1ccncc1 | -10.5% | / | / | 8.9%
CCSC1(SCC)N=C(N)C2(C#N)C(c3ccccc3)NC(C)=C(C)C12C#N (stereo unspecified) | 56.2µM* | 2.2% | -0.3% | -2.6%
